hERG WT inh – blocks the wildtype human KCNH2 potassium channel. AID 720551. U2OS, BacMam KCNH2, thallium flux FluxOr; active compounds read low. hit rate 0.37% among 340,000. activity change, % at 1.84 µM;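 active means maximum activity change below -70%; inconclusive means maximum activity change between -70% and -50%; inactive means maximum activity change above -50%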
Target sequence (Q12809 whole entry, looked up): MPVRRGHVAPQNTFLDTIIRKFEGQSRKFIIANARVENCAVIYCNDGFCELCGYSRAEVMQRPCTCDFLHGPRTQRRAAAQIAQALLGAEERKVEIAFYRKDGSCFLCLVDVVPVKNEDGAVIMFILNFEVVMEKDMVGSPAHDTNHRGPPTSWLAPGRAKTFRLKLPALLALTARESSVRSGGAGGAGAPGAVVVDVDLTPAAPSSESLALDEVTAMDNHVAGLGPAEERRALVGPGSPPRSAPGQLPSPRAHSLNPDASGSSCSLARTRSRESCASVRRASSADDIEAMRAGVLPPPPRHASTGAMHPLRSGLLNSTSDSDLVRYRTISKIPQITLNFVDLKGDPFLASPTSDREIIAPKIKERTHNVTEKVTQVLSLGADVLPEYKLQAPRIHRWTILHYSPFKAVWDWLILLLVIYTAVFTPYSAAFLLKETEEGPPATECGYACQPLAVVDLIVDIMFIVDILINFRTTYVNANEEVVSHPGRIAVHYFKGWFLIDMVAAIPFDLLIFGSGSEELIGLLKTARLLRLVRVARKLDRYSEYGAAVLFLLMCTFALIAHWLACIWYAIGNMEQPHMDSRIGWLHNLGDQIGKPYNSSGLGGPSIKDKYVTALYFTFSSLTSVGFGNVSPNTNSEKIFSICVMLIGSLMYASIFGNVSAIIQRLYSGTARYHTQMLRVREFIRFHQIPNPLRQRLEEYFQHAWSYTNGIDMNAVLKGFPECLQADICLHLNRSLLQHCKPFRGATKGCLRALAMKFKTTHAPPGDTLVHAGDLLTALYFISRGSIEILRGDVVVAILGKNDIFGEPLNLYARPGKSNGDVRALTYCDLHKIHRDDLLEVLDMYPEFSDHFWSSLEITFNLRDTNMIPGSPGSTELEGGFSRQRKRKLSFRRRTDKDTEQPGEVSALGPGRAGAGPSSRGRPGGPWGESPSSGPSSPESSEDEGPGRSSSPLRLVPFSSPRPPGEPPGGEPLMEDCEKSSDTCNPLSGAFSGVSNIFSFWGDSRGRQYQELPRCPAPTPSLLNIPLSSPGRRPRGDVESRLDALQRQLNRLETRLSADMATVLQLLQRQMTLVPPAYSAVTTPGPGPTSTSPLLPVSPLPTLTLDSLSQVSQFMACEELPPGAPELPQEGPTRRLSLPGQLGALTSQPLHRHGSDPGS
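U2OS cells transduced with wild-type KCNH2 virus are loaded with FluxOr dye for 45 min, and thallium flux is measured in kinetic reads before and after stimulation buffer. Rate constants are normalized to DMSO controls.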
KCNH2 3.1 inh – inhibitors of human KCNH2 3.1 potassium channel isoform | U2OS KCNH2 3.1, thallium flux FluxOr; active compounds read low | activity change, % (tested at about 1.8 µM) | hit rate 0.95% among 340,000 | AID 720553;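 active means maximum activity change below -70%; inconclusive means maximum activity change from -70% to -50%; inactive means maximum activity change above -50%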;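 further: thallium influx rate constant from kinetic fluorescence after stimulation buffer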
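Thallium flux read-out: FluxOr dye with Red40 quencher in HBSS/HEPES, 45 min at RT. Rate constants from kinetic reads were normalized to positive and negative DMSO controls. Cells: U2OS virally expressing the 3.1 isoform.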
CtBP-E1A inh – CtBP/E1A binding inhibition; hit rate 0.49% among 340,000; AlphaScreen GST-E1A/His-CtBP binding, 1536-well; active compounds read low; activity change, % (test concentration not listed)
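GST-E1A and His-tagged CtBP (125 nM each as 5X stock) were preincubated with pin-transferred compound for 2 h at 37 °C in the dark, then glutathione donor and nickel acceptor beads were added for 1 h before AlphaScreen reading.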
KDM4E inh – JMJD2E (human) inhibition | B2RXH2 | JMJD2E catalytic domain, FDH-coupled NADH fluorescence (FDH is formaldehyde dehydrogenase) | Potency, µM (titrated, usually from 57.1 µM), for inactives: at the highest dose activity change, negative = inhibition, most hits filed as inhibitors | hit rate 1.6% among 230,000 | AID 2147; active means well fitted inhibition curve with a large enough effect, not every such curve was filed as active; inconclusive means small, poorly fitted or top-dose-only effect, or another doubt; inactive means no such curve, though single readings can be large or run the other way;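 further: potency means the concentration at half of the fitted maximal effect; 0% = wells with enzyme and -100% = buffer wells without enzyme; nearly all actives have a fitted effect of over 50% in size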
Six1-Eya2 inh – inhibitors of human Six1/Eya2 interaction; hit rate 0.56% among 360,000; AID 651725; activity change, % (no concentration beside the values); Q15475+O00167; AlphaScreen GST-Six1/His-Eya2 binding, biochemical; active compounds read low
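Homogeneous AlphaScreen proximity assay pairing GST-Six1 with His-tagged Eya2 (added as 5X mix: 250 nM and 500 nM) in 50 mM Tris pH 8.0, 300 mM NaCl, 1 mM TCEP. Glutathione donor and nickel acceptor beads; 1 h, 37 °C, dark.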
The depositor's hits bear a star; i = inactive; u = inconclusive; x = not tested or not shown; ! = not confirmed by another sample. The list is not random: actives were taken first. Their share in the collection is about 2%. Unless noted, no stated cut-off is given here; in the data, active means activity change below about -65%; inconclusive means mostly about -30% to -63%; inactive means weaker than that. Unless noted, on the % scale 0 is the no-effect control and ±100 the full control effect.

SMILES | hERG WT inh | KCNH2 3.1 inh | CtBP-E1A inh | KDM4E inh | Six1-Eya2 inh
COc1ccccc1N1CCN(C(=O)c2cc(-c3ccccc3)nc3c2cnn3C(C)C)CC1 | -2 | -2 | 0 | x | -15
Cc1n[nH]c(=O)nc1N/N=C/c1ccco1 | -4 | 3 | u | -19% | -68*
CCn1nc(C(=O)OC(C(=O)c2c[nH]c3ccccc23)c2ccccc2)c2ccccc2c1=O (stereo unspecified) | -3 | -76* | -19 | -16% | -6
O=[N+]([O-])c1cc(Cl)ccc1Nc1ccccc1 | -27 | 6 | x | x | -78*
COc1ccc(CN(C)CC(O)COC(c2ccc(OC)cc2)c2ccc(OC)cc2)cc1 (stereo unspecified) | u | -113* | -9 | x | -15
CCCCOc1cccc(C(=O)NC(=S)Nc2cccc(NC(=O)c3ccccc3Cl)c2)c1 | -2 | -6 | 2 | 9% | -11
C=CCN1N=C(/C=C/c2ccc(C)cc2)CCC1=O | 2 | -108* | 7 | 4% | 5
Cc1nn(C(C)(C)C)c(OC(=O)C2CCCC2)c1S(=O)(=O)c1ccccc1 | 3 | -1 | 3 | -3% | 4
CC(C)(C)C1CCC(OC(=O)c2cncc(Br)c2)CC1 (stereo unspecified) | 6 | -28 | 6 | 10% | 4
O=S(c1cc(Cl)cc(Cl)c1O)c1cc(Cl)cc(Cl)c1O | x | x | -24 | x | -92*
CCOc1ccc(CN(CCO)CCO)cc1[N+](=O)[O-] | 9 | -76* | 2 | 6% | 32
CCCc1cnc(NCCNCC(O)COc2ccc(Cl)c(Cl)c2)nc1 (stereo unspecified) | 22 | -98* | -4 | 75% | -4
CN1CCN(C(=S)Nc2cc(S(=O)(=O)N3CCOCC3)ccc2Cl)CC1 | 8 | 6 | 10 | -1% | -10
Cc1cc(=O)[nH]c(N=N/C(=N/Nc2ccc(O)cc2)c2ccccc2)n1 | 2 | 0 | -2 | 3% | -27
Cc1ccc2nc(NC(=O)Cn3nc(C)c([N+](=O)[O-])c3C)sc2c1 | -8 | -94* | -6 | -5% | 4
Cc1ccc(N2CC(C(=O)Nc3nnc(SCC(=O)NCC4CCCO4)s3)CC2=O)cc1C (stereo unspecified) | -4 | 17 | 10 | x | -3
Cc1ccc(CNCC(O)(c2ccccc2)c2ccc(Cl)cc2)cc1 (stereo unspecified) | 30 | x | 0 | -2% | 12
O=C(CCN1C(=O)c2ccccc2S1(=O)=O)Nc1ccc(Cl)cc1 | 5 | -84* | 10 | x | 21
O=C(NCCCN1CCN(CCCNC(=O)c2cccc([N+](=O)[O-])c2)CC1)c1cccc([N+](=O)[O-])c1 | -41 | -81* | 2 | 2% | -3
CCC(C)NC(=O)c1ccc2nc(Cc3ccc(OC)cc3)oc2c1 (stereo unspecified) | -7 | 8 | 4 | x | 4
COc1ccc(/C=C/C(=O)ONC2=NCCCCC2)cc1OC | -23 | 0 | 9 | -15% | -18
CC(C)=CCC/C(C)=C/CC/C(C)=C/CC/C(C)=C/CC1=C(C)C(=O)c2ccccc2C1=O | 0 | 1 | 8 | -7% | -3
O=C(C[C@H]1C[C@@H]2c3cc(NC(=O)c4ccc5c(c4)OCO5)ccc3O[C@@H]2[C@H](CO)O1)NCc1cc(F)ccc1F | 2 | 1 | -67* | x | -70*
CCN(CC)C(=O)N1c2ccccc2CC(N(CC)CC)c2ccccc21 (stereo unspecified) | -4 | -4 | 4 | -5% | -2
COC(=O)CCC(=O)OC1(C)C(=O)C2=CN(CC3CC3)C(c3ccc(OC)cc3)=CC2=C(Br)C1=O (stereo unspecified) | -3 | 22 | -13 | 13µM* | -2
SMILES | hERG WT inh | KCNH2 3.1 inh | CtBP-E1A inh | KDM4E inh | Six1-Eya2 inh
COc1cc(OC)c2c(-c3ccccc3)cc(=O)oc2c1C(CCN1CCCC1)c1ccc2c(c1)OCO2 (stereo unspecified) | -82* | 17 | u | -21% | -12
CCCCN1C(=O)C(=O)N(CC(=O)Nc2ccccc2C(C)=O)C1=O | 5 | 3 | -6 | x | 12
CCCCNC(=O)CN1CCN(Cc2ccc3cc(OC)ccc3c2)CC1 | -15 | -84* | x | x | 5
Cc1nn(Cc2ccc(Cl)cc2)c(C)c1NC(=O)c1noc2c1CCc1ccccc1-2 | -20 | 5 | -6 | 1% | -11
O=C(Oc1c(Cl)cc(Cl)c2cccnc12)c1cccc([N+](=O)[O-])c1 | 0 | 8 | -98* | 14µM* | -88*
CCOc1ccc(Oc2ccc(Cl)cc2NC(=O)C2=COCCO2)cc1 | 4 | 15 | -17 | x | -2
CCn1nc(C(=O)OCC(=O)c2ccc(F)cc2)c2ccccc2c1=O | 7 | -26 | x | -5% | 11
COc1ccccc1N1CCN(CC(=O)Nc2c(C)n[nH]c2C)CC1 | -3 | -5 | 8 | -3% | 3
COc1cc2[nH]c(=O)n(CCC(=O)N3CCc4ccccc4C3)c(=O)c2cc1OC | 19 | 8 | 2 | u | 3
O=C(COc1ccc([N+](=O)[O-])cc1)NC(=O)NC1CCS(=O)(=O)C1 (stereo unspecified) | -5 | 4 | 11 | x | 0
NC(=O)c1ccc(Nc2nnc(-c3ccc(O)cc3)c3ccccc23)cc1 | 9 | 7 | -3 | 1% | u
Cc1ccc(NC(=O)CCNS(=O)(=O)c2ccc3[nH]c(=O)oc3c2)cc1 | -3 | -16 | -6 | x | -1
Cc1cc2nnc(SCC(=O)N3CCOCC3)n2c2ccccc12 | -1 | -10 | -15 | u | 20
CN(C)c1nc(N(C)C)nc(N(C#N)CCOc2ccccc2)n1 | 1 | 9 | 12 | -3% | 14
Cc1cc(N2CCN(c3ccc(C(F)(F)F)cc3[N+](=O)[O-])CC2)c2ccccc2n1 | -98* | -102* | x | x | -4
Cc1ccc(CNC(=O)CN(C)S(=O)(=O)c2cccc3nsnc23)cc1 | 7 | 1 | 3 | 0% | 6
CCCOc1ccc(C(=O)N2CCN(c3ccc(NC(=O)CC)cc3Cl)CC2)cc1 | -48 | -86* | 2 | 4% | -3
O=c1cc(-c2ccc(O)cc2)oc2c(-c3c(O)cc(O)c4c(=O)cc(-c5ccc(O)cc5)oc34)c(O)cc(O)c12 | -2 | -6 | -4 | x | -9
CCCCNC(=O)CCC(=O)Nc1ccc2nc(N3CCOCC3)cc(C)c2c1 | 3 | -47 | 1 | u | -5
O=c1c(-c2c(O)cc(O)c3c(=O)cc(-c4ccc(O)cc4)oc23)c(-c2ccc(O)cc2)oc2cc(O)cc(O)c12 | 23 | 9 | -16 | u | -68*
CC(=O)c1cccc(N(C(=O)c2ccco2)C(C(=O)NC2CCCC2)c2ccncc2)c1 (stereo unspecified) | -115* | -9 | -5 | -16% | 0
O=C(NC1CC1)C1=C[C@H](c2ccc(Br)cc2)C[C@H](OCc2ccc(CO)cc2)O1 | 0 | -10 | 3 | 0% | -5
CC1CCN(C(=O)COC(=O)/C=C/c2ccc([N+](=O)[O-])cc2)CC1 | -5 | -4 | u | x | -7
COc1ccc(/C=N/NC(=O)c2ccncc2)cc1Cn1nc([N+](=O)[O-])c(Br)c1C | 1 | -4 | u | -3% | -69*
O=C(O)CN(CCN(CC(=O)O)CC(=O)O)CCN(CC(=O)O)CC(=O)O | x | x | x | 6.3µM*! | x
CCOc1ccccc1N1CCN(C2=C(NS(=O)(=O)c3cccs3)C(=O)c3ccccc3C2=O)CC1 | -5 | -10 | -76* | -16% | -65*

Bioassay records (PubChem)
